# Assay outcomes as filed in PubChem.
# Most compounds without a hit are left out; they make up all but 9% or so of the library.
# BAZ2B inh: blocks human BAZ2B; Potency, µM (highest dose often 114 µM), for inactives: top-dose activity change, negative = inhibition, most hits filed as inhibitors; 360,000 tested, 4.4% active; AlphaScreen BAZ2B-H3K14Ac peptide displacement; AID 504333; Q9UIF8; note: % is set by controls: 0 for no effect and ±100 for the full control effect; nearly all actives have a fitted effect of over 60% in size
#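 AlphaScreen displacement: compounds (up to 110uM) incubated 30 min at room temperature with a preformed 50 nM BAZ2B/50 nM biotinylated H3K14Ac peptide complex in PBS pH 7.4 with Tween-20. Donor and acceptor beads at 10 ug/mL final added, 20 min light-protected before reading.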
# HP1b binding inh: HP1-beta chromodomain-methylated histone interaction inhibition; Potency, µM (doses to about 114 µM), for inactives: at the top dose activity change, negative = inhibition, most hits filed as inhibitors; 390,000 tested, 0.56% active; P83916; AlphaScreen HP1-beta / biotin-H3K9me3 peptide binding; note: nearly all actives have a fitted effect of over 70% in size
# Target sequence (P83916 whole entry, looked up): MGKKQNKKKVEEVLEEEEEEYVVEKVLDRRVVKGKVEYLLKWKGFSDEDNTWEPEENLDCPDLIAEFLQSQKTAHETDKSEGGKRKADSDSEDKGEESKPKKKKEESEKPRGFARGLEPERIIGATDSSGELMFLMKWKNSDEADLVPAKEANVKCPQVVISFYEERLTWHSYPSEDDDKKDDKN
#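 HP1-beta protein (50 nM final) preincubated 30 min at room temperature with biotinylated H3(1-18)K9me3 peptide (50 nM) in PBS pH 7.4, 0.01% Tween-20, then compound added for 30 min. AlphaScreen streptavidin donor/nickel chelate acceptor beads (10 ug/mL final), 30 min dark, luminescence read.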
# G9a inh: inhibitors of human histone lysine methyltransferase G9a; G9a H3K9 monomethylation, AlphaScreen, 2 h; Potency, µM (top dose mostly 102 µM), for the others: top-dose activity, negative = inhibition, hits mostly inhibitors; AID 504332; Q96KQ7; 350,000 tested, 8.8% active; note: % is set by controls: 0 for no effect and ±100 for the full control effect; nearly all actives have a fitted effect of over 75% in size
# Target sequence (Q96KQ7 913-1193 limits assumed): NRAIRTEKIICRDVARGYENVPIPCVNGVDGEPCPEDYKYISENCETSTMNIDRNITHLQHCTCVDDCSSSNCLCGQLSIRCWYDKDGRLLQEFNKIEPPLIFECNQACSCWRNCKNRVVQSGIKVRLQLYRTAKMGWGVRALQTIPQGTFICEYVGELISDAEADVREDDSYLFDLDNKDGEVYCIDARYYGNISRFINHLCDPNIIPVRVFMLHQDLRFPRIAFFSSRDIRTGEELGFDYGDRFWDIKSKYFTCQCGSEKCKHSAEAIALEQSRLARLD
#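 Signal arises when biotinylated H3K9 peptide, once monomethylated, bridges streptavidin donor and antibody-captured acceptor beads. Enzyme at 20 nM was preincubated 15 min with test compounds; peptide 500 nM and SAM 20 uM then reacted for 2 h.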
# ALOX12 inh: blocks human arachidonate 12S-lipoxygenase; P18054; purified 12hLO, xylenol orange hydroperoxide absorbance; Potency, µM (top dose mostly 108 µM), inactives show at the highest dose activity change, negative = inhibition, most hits filed as inhibitors; 580,000 tested, 1.1% active; AID 1671190; note: % is set by controls: 0 for no effect and ±100 for the full control effect
#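 Hydroperoxide product was detected by ferrous iron/xylenol orange as the 573 to 405 nm absorbance ratio. Arachidonic acid at 40 uM (final) was turned over for 30 min at room temperature by 150 nM human 12hLO, pH 7.0 Hepes buffer, after 15 min compound preincubation.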
# PLK1 PBD inh: inhibitors of human PLK1 polo-box domain binding | 360,000 tested, 2.8% active | Potency, µM, without a hit: max response, negative = inhibition, hits mostly inhibitors | P53350 | Plk1 PBD binding of FITC phosphopeptide, fluorescence polarization; note: series mostly up to about 57 µM; % is set by controls: 0 for no effect and ±100 for the full control effect; nearly all actives have a fitted effect of over 65% in size
# JMJD2A Tudor: blocks the human JMJD2A Tudor domain | O75164 | AlphaScreen JMJD2A-Tudor / H3K4me3 peptide binding | Potency, µM (top dose mostly 114 µM), without a hit: top-dose activity change, negative = inhibition, hits mostly inhibitors | 390,000 tested, 4.4% active; note: % is set by controls: 0 for no effect and ±100 for the full control effect; nearly all actives have a fitted effect of over 50% in size
# * = called active by the depositor; ? = inconclusive; . = no result given; ! = not confirmed by another sample; [ ] = remark or other dose. Calls come from the whole dose curve; as a rule, active = well fitted curve in the direction sought with a large enough effect; inconclusive = small, poorly fitted or top-dose-only effect, or another doubt; inactive = no such curve, though single readings can be large; an effect the other way counts as inactive or inconclusive. Potency is the fitted concentration of half-maximal effect.
SMILES,BAZ2B inh,HP1b binding inh,G9a inh,ALOX12 inh,PLK1 PBD inh,JMJD2A Tudor
O=[N+]([O-])c1ccc(Oc2ncccn2)cc1,.,8%,.,-42%,-13%,-3%
Cc1ccc2c(C)c(C(=O)Nc3ccc(S(=O)(=O)Nc4onc(C)c4C)cc3)oc2c1,?,-12%,71µM*,-19%,-16%,-32%
OC(c1ccc(F)cc1)c1nc(-c2csc3ccccc23)cs1 (configuration not stated),.,.,.,-25%,-9%,.
COC(=O)C1(Cc2ccccc2)NC(c2ccccc2C)C2C(=O)N(c3ccc4c(c3)OCO4)C(=O)C21 (configuration not stated),4%,9%,0.79µM*,-25%,-5%,-29%
CS(=O)(=O)c1ncc(N(Cc2ccco2)Cc2cccs2)c(C(=O)Nc2ccccc2F)n1,-23%,7%,?,?,.,-31%
CC(/C=C1\N=C(SCc2ccccc2Cl)SC1=O)=C\c1ccccc1,?,?,-12%,-32%,27µM*,56µM*
CN(C)c1ccc(-c2ccncc2)cc1,4%,.,8%[2.33 µM],.,.,.
CCC1=Nc2ccccc2NC2=C1C(=O)CCC2,50µM*,2%,?,?,-20%,-38%
CC(=O)N(Cc1cc2cc(C)ccc2[nH]c1=O)c1cccc(C)c1C,3%,24%,-14%,16%,-10%,-16%
Cc1ccc(NC(=O)NC(=O)CN2CCC(C(N)=O)CC2)c(C)c1,9%,27%,20%[2.33 µM],-3%,-20%,1%
CCCN(CC1CCOC1)S(=O)(=O)c1ccccc1F (configuration not stated),.,.,.,43%,.,.
COc1ccc2c(C#CCCO)c(-c3ccc(S(C)(=O)=O)cc3)sc2c1,.,36%,.,?,27µM*,?
c1ccc(-c2nnnn2-c2ccccc2)cc1,6%,18%,.,17%,-7%,-11%
Cc1ccc2c(c1)C(c1ccc(F)cc1)N(C(=O)C1CC1)CC(=O)N2 (configuration not stated),8%,26%,?,-3%,-13%,-18%
CC(NC(=O)Cn1c(NCCO)nc2ccccc21)c1ccccc1 (configuration not stated),4%,28%,-3%[12.7 µM],114%,1%,-1%
Cc1nnc(SCc2ccccc2)c2cc3sccc3n12,8%,48%,6%[59 µM],-22%,.,-2%
COc1ccc2nc(C)cc(Nc3ccc(N4CCN(C)CC4)cc3)c2c1,?,14%,45µM*,4%,-3%,-36%
O=C(O)c1cnc2ccccc2n1,?,?,13%[59 µM],?,27µM*,20µM*
COc1ccc(CN2CCN(Cc3ccc(C)cc3)C(CCO)C2)cc1OC (configuration not stated),-3%,17%,.,-20%,-5%,-16%
COC(=O)c1ccc(NC(=O)CS(=O)(=O)Cc2ccccc2)cc1,9%,-14%,23%,0%,27µM*,-15%[11.4 µM]
O=C(CSc1nc2ccc(Cl)cc2[nH]1)c1c[nH]c2ccccc12,-19%,30%,20µM*,-23%,0%,-10%
Cc1cccc(C)c1Nc1c(-c2ccsc2)nc2ccc(Cl)cn12,-31%,29%,?,-24%,.,-30%
O=C(N[C@H]1CO[C@H]2[C@@H]1OC[C@@H]2Nc1nccc(-c2cccs2)n1)c1ccc(C(F)(F)F)cc1,.,.,.,14%,.,.
COC(=O)C1=C(C)NC(=O)C1(NC(=O)c1ccccc1C)C(F)(F)F (configuration not stated),1%,31%,6%[59 µM],-7%,.,2%
CCN(CC)C(=O)C1CCCN(Cc2ccc(OC)c(C)c2)C1 (configuration not stated),?,?,-49%[12.7 µM],?,-5%,0.89µM*
SMILES,BAZ2B inh,HP1b binding inh,G9a inh,ALOX12 inh,PLK1 PBD inh,JMJD2A Tudor
C[C@@H]1CCCCO[C@@H](CN(C)Cc2ccc3c(c2)OCO3)[C@@H](C)CN([C@H](C)CO)C(=O)c2cc(N(C)C)ccc2O1,.,.,.,?,-20%,.
COc1ccc(N(CC(=O)NC2CCS(=O)(=O)C2)S(=O)(=O)c2ccc(Cl)c(Cl)c2)cc1 (configuration not stated),14%,7%,50µM*,-1%,-3%,-13%
Cc1cccc(-n2c(C)n[nH]c2=S)c1,?,15%,?,?,-9%,10µM*
COc1ccc(C(=S)N2CCOCC2)cc1OC(=O)c1ccc(C)cc1,?,-20%,45µM*,-26%,-16%,?
Cc1cc(NC(=S)Nc2cccnc2)ccc1Br,-3%,21%,40µM*,-4%,-13%,-21%
Cc1ccc(C(NC(=O)N2CCOCC2)C(Cl)Cl)cc1F (configuration not stated),-2%,2%,45µM*,-14%,27µM*,-6%
Nn1cc(-c2ccccc2)nc1SCC(=O)Nc1ccc2c(c1)OCO2,4%,-25%,71µM*,-16%,-3%,?
CC(C)CN(C(=O)C1CCCO1)C1CCS(=O)(=O)C1 (configuration not stated),-4%,4%,7%[0.501 µM],8%,-9%,-15%
COCCn1c(-c2ccc(OC(F)(F)C(F)C(F)(F)F)cc2)nc2c1c(=O)[nH]c(=O)n2CC(C)C (configuration not stated),-4%,14%,?,0%,4%,-20%
N#C/C(=C/c1cn(CC(=O)O)c2ccccc12)C(=O)NCc1ccccc1,?,34%,56µM*,-29%,-5%,-4%
Cc1nonc1NC(=O)CSc1nnc(-c2ccoc2C)n1CC(C)C,-29%,45%,?,4%,-3%,-6%
O=C(NNC(=O)c1cccc(S(=O)(=O)N2CCc3ccccc32)c1)c1ccccc1,-12%,25%,10%,-3%,1%,-17%
CC1=C(C(=O)NC2CCCC(C)C2C)C2(CCCCC2)OC1=O (configuration not stated),-1%,18%,-3%[59 µM],22%,24µM*,?
Fc1cccc(CCN2C(=S)NC[C@@H]2CC2CCCCC2)c1,-23%,26%,8%[12.7 µM],40µM*,-6%,-30%
O=C(Cc1ccccn1)N1CCc2nc(-c3ccccc3)nc(-c3ccc(Cl)cc3)c2C1,.,.,.,39%,.,.
S=C(c1nc2ccccc2[nH]1)N1CCOCC1,10%,?,1.6µM*,-5%,24µM*,-53%
O=C(Nc1nncs1)c1cccnc1Cl,-5%,5%,1.4µM*,?,-11%,-18%
COc1ccc(/C=C/C(=O)N(CCC(N)=O)c2ccccc2)cc1S(=O)(=O)N1CCOCC1,-2%,53%,50µM*,-9%,5%,6%
CCC(=O)Nc1cc(C(=O)O)ccc1Sc1ccccc1,.,23%,?,?,9%,2%
CC(C)NC(=O)c1cc(C(=O)c2cc(Cl)ccc2O)coc1=N,?,3%,-3%[59 µM],?,-9%,-8%
Cc1ccc(S(=O)(=O)CNC(=S)c2ccc3ccccc3c2)cc1,?,-18%,8.9µM*,?,?,?
O=[N+]([O-])c1ccc2c3n([n+]([O-])c2c1)CCN=C3c1ccc(Cl)cc1,50µM*,1%,-44%[2.33 µM],?,-8%,?
